This is an account of results in PubChem BioAssay (Tox21).

The nature of assay [1]: Nuclear factor erythroid 2-related factor 2/antioxidant responsive element (Nrf2/ARE) small molecule agonists: qHTS cell viability counter screen in human keratinocytes (AID 1919968; active means well fitted curve in the direction sought with a large enough effect in the repeat runs; an effect the other way counts as inactive or inconclusive; further: nearly all actives have a fitted effect of over 55% in size). The essentials:
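In human HaCaT keratinocytes stably expressing an ARE-driven luciferase, compound exposure lasted 23 h at 37 C under 5% CO2. Viable cells are quantified with a protease-based fluorogenic reagent (CellTiter-Fluor) read 1 h after addition.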
On the technique in general: qHTS replaces the single test concentration by a dilution series.

Assay [2] can be described thus: Nuclear factor erythroid 2-related factor 2/antioxidant responsive element (Nrf2/ARE) small molecule agonists: luciferase reporter gene qHTS assay in human keratinocytes (AID 1919969; further: nearly all actives have a fitted effect of over 35% in size; further: potency means the concentration at half of the fitted maximal effect). (In general: In a reporter assay the amount or activity of a reporter protein is the signal.)
The target of assay [3] is Gonadotropin-releasing hormone receptor (Homo sapiens) (UniProt P30968). The experiment in a line: Human gonadotropin-releasing hormone receptor (GnRHR) small molecule agonists, calcium flux assay in GnRHR-HEK293 cells (AID 1920063). Further: nearly all actives have a fitted effect of over 35% in size. The procedure, abridged:
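Intracellular calcium rise is the read-out: engineered human GnRHR HEK293 cells, dye-loaded, are exposed to DMSO-dissolved compounds and fluorescence at Ex/Em 480/540 is tracked for 3 min.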

The target in assay [4] is KiSS-1 receptor (Homo sapiens) (UniProt Q969F8). The experiment in a line: Human kisspeptin (KISS1R) small molecule agonists, calcium flux assay in KISS1R-HEK293 cells (AID 1920064; active means well fitted curve in the direction sought with a large enough effect in the repeat runs; an effect the other way counts as inactive or inconclusive). The procedure, abridged: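 Concentration-response testing used 15 concentrations in triplicate on human KISS1R-expressing HEK293 cells. Calcium-dependent fluorescence (Ex/Em 480/540) was followed kinetically for 3 min after compound transfer.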

Assay [5] can be described thus: G protein-coupled receptor (GPCR) small molecule agonists, calcium flux assay: HEK293 wild type cell line counter screen (AID 1920065). The essentials:
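Fluorescence intensity signals activation. After overnight (18 h) culture and a 1 h calcium dye load at 37 C, compounds are added by pin tool and the plate read at 480/540 nm for 3 min in 1 s steps.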

The nature of assay [6]: p53 small molecule agonists, cell-based qHTS assay with human liver microsomes (AID 1963577). The procedure, abridged: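 p53RE-bla reporter cells were pre-incubated 5 h at 37 C, then treated with compounds plus human liver microsomes (0.5 mg/mL final) and NADPH (0.5 mg/mL final) for 16 h at 37 C. Beta-lactamase activity was read by LiveBLAzer fluorescence after 2 h at room temperature.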

Assay [7] can be described thus: p53 small molecule agonists, cell-based qHTS assay with rat liver microsomes (AID 1963578). The procedure, abridged: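 p53RE-bla cells were exposed to compounds together with rat liver microsomes (0.5 mg/mL final) and NADPH (0.5 mg/mL final) for 16 h at 37 C, then read by LiveBLAzer beta-lactamase fluorescence after 2 h at room temperature.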
A short description of assay [8]: p53 small molecule agonists, cell-based qHTS assay with human liver microsomes: qHTS cell viability counter screen (AID 1963579). Further: nearly all actives have a fitted effect of over 45% in size. The essentials: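 p53RE-bla cells (4,000/well) were pre-incubated 5 h at 37 C, then given compounds in DMSO plus human liver microsomes (0.5 mg/mL final) and NADPH (0.5 mg/mL final) for 16 h at 37 C. Viability was read by CellTiter-Glo luminescence.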

Assay [9] is described as follows: p53 small molecule agonists, cell-based qHTS assay with rat liver microsomes: qHTS cell viability counter screen (AID 1963580). Further: nearly all actives have a fitted effect of over 45% in size. The essentials: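 After the beta-lactamase ratio was read, CellTiter-Glo was added to the same wells and luminescence measured at 30 min; cells had been treated 16 h at 37 C with compounds, rat liver microsomes and NADPH (0.5 mg/mL final each).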

Assay [10] is described as follows: p53 small molecule agonists, cell-based qHTS assay: qHTS cell viability counter screen (AID 1963581). Further: nearly all actives have a fitted effect of over 45% in size. The procedure, abridged: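 Luminescence from CellTiter-Glo, reflecting ATP content, serves as the cytotoxicity measure; it is taken after the 2 h reporter substrate step in HCT-116 p53RE-bla cells dosed for 16 h at 37 C.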
The nature of assay [11]: p53 small molecule agonists, cell-based qHTS assay (AID 1963582; active means well fitted activation curve with a large enough effect in the signal ratio in the repeat runs, not every such curve was filed as active; the % refers to the signal ratio). The essentials:
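After plating, p53RE-bla cells sat 5 h in the incubator; compounds or DMSO vehicle were pinned in; a 16 h incubation at 37 C followed; FRET substrate was added and, 2 h later at RT, fluorescence was measured.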

The target of assay [12] is 5-hydroxytryptamine receptor 2A (Homo sapiens) (UniProt P28223). Description: 5-hydroxytryptamine receptor 2A (HTR2A) small molecule antagonists, cell-based qHTS assay (AID 1963586). Further: nearly all actives have a fitted effect of over 45% in size. Further: potency means the concentration at half of the fitted maximal effect. The essentials: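 CHO cells stably expressing human HTR2A were plated for 18 h at 37 C, then loaded with calcium dye for 1 h. Compounds were preincubated 5 min at room temperature before DOI (4 nM solution) was added. Kinetic fluorescence was read for 3 min.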

Assay [13] has the same target. The experiment in a line: 5-hydroxytryptamine receptor 2A (HTR2A) small molecule agonists, cell-based qHTS assay (AID 1963587). Further: nearly all actives have a fitted effect of over 30% in size. The essentials: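 CHO cells stably expressing human HTR2A, plated 18 h, loaded with calcium dye 1 h at 37 C. Agonist mode: compounds added and intracellular calcium fluorescence recorded kinetically for 2 min at 1 sec intervals.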
For assay [14], the target named is Muscarinic acetylcholine receptor M1 (Homo sapiens) (UniProt P11229). Description: Cholinergic receptor muscarinic 1 (CHRM1) small molecule antagonists, cell-based qHTS assay (AID 1963588). Further: nearly all actives have a fitted effect of over 40% in size. The procedure, abridged: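 Compounds were tested at 15 concentrations in three independent runs. Dye-loaded CHRM1-CHO cells were exposed 5 min at room temperature before stimulation by acetylcholine added at 50nM. Intracellular calcium was read kinetically on FDSS for 3 min.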

Assay [15] has the same target. Description: Cholinergic receptor muscarinic 1 (CHRM1) small molecule agonists, cell-based qHTS assay (AID 1963589). Further: nearly all actives have a fitted effect of over 35% in size. The essentials: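 Fluorescent calcium dye reports M1 activation in stably transfected CHO cells. Compounds, 15 concentrations, added after 1 h dye loading at 37 C; kinetic reading at 1 sec intervals.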
Assay [16] in a line: cAMP Responsive Elements (CRE) small molecule antagonists, cell-based qHTS assay (AID 1963591; active means well fitted inhibition curve with a large enough effect in the signal ratio in the repeat runs, not every such curve was filed as active; the % refers to the signal ratio). The essentials: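 Stimulation used NKH477 at a final 0.25 uM for 3 h in compound-treated CRE-bla HEK293T cells, seeded 18 h beforehand. Reporter activity was measured with LiveBLAzer B/G FRET substrate after 2 h at room temperature.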
The target of assay [17] is Beta-2 adrenergic receptor (Homo sapiens) (UniProt P07550). Description: Adrenergic beta2 receptor (ADRB2) small molecule antagonists, cell-based qHTS assay (AID 1963592). Further: series mostly up to about 92 µM; nearly all actives have a fitted effect of over 50% in size. The procedure, abridged: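 Assay format: CHO-ADRB2 cells, 18-20hr seeding at 37C/5% CO2, then compound plus 1nM isoproterenol agonist mix for 0.5hr RT. Homogeneous time-resolved fluorescence cAMP detection after 1hr, expressed as 665/615 nm ratio.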

Assay [18] has as its target D(2) dopamine receptor (Homo sapiens) (UniProt P14416). The experiment in a line: Dopamine D2 receptor (DRD2) small molecule agonists, cell-based qHTS assay (AID 1963594). Further: nearly all actives have a fitted effect of over 35% in size. The procedure, abridged: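 HEK293 cells stably expressing human DRD2, pre-treated with PDE inhibitor Ro20-1724 (0.1 mM final) and compound 10 min at room temperature, then stimulated with NKH477 (200nM […]) for 30 min. cAMP read by HTRF (665/620 nm).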

Assay [19] shares this target. The experiment in a line: Dopamine D2 receptor (DRD2) small molecule antagonists, cell-based qHTS assay (AID 1963595; active means well fitted inhibition curve with a large enough effect in the signal ratio in the repeat runs, with a control signal flat; the % refers to the signal ratio). The procedure, abridged: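 HTRF cAMP read-out at 665 and 620 nm emission (340 nm excitation). Antagonist mode: compounds were tested against 12 nM quinpirole in DRD2-HEK293 cells, with 200 nM NKH477 raising cAMP and 0.1 mM Ro20-1724 blocking its breakdown.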

The nature of assay [20]: cAMP Responsive Elements (CRE) small molecule agonists, cell-based qHTS assay (AID 1963590). The essentials:
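Compound exposure lasted 3 h at 37 C/5% CO2 in CRE-bla HEK 293T cells grown in assay medium with 10% dialyzed FBS and 25 mM HEPES. Reporter signal came from LiveBLAzer B/G FRET substrate, 2 h, room temperature.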

Each structure is given as a SMILES string. Results filed as inconclusive are left out. Some structures have more than one record in an assay (separate samples or runs), and their calls can disagree. Calls of active or inactive are those of the source. Unless noted, the call rests on the fitted dose curve.

Sequence of Beta-2 adrenergic receptor (Homo sapiens) (P07550 whole entry, looked up): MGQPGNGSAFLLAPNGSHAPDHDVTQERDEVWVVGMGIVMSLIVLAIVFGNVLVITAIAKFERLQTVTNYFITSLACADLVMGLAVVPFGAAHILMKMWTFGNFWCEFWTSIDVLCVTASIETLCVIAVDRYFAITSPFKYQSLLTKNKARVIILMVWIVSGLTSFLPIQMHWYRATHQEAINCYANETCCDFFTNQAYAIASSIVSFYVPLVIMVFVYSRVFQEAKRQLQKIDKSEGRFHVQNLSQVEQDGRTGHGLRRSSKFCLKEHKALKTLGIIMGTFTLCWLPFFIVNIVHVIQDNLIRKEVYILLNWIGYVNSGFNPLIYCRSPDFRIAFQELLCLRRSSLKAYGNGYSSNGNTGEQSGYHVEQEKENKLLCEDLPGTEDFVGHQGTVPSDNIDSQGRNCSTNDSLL
Sequence of D(2) dopamine receptor (Homo sapiens) (P14416 whole entry, looked up): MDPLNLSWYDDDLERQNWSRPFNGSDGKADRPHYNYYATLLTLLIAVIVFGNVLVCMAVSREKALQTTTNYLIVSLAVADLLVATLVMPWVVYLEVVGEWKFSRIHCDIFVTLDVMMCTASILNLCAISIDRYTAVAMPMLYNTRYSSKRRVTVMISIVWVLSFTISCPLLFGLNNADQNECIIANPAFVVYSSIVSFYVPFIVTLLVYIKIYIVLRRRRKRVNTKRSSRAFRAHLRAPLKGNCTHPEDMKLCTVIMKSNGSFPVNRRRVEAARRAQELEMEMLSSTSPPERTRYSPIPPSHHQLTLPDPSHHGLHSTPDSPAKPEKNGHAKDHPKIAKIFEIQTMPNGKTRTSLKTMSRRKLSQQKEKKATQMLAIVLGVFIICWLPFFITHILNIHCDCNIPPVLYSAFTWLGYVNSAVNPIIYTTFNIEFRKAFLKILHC
Sequence of KiSS-1 receptor (Homo sapiens) (Q969F8 whole entry, looked up): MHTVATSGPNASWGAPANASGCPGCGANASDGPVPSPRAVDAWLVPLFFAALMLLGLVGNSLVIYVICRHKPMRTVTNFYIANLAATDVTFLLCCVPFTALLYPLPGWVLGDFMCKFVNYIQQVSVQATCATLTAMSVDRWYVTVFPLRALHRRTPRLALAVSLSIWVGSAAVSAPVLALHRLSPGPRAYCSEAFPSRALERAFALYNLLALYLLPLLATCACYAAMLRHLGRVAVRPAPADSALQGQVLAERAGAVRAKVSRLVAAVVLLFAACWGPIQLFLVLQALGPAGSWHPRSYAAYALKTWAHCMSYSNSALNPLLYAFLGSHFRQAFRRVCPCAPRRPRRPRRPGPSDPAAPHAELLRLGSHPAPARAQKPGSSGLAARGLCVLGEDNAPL
Sequence of 5-hydroxytryptamine receptor 2A (Homo sapiens) (P28223 whole entry, looked up): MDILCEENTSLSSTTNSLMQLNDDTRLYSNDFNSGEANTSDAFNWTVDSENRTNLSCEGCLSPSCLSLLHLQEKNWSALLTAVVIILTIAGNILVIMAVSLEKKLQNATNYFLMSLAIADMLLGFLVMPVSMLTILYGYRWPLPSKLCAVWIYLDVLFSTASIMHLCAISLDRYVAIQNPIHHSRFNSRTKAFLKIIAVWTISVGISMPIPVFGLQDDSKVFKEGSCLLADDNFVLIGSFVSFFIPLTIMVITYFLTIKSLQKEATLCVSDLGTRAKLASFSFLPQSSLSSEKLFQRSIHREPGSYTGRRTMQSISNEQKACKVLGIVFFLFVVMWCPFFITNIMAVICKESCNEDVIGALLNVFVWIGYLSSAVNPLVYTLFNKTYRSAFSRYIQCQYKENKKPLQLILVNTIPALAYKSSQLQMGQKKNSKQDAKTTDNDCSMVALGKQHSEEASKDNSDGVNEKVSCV
Sequence of Muscarinic acetylcholine receptor M1 (Homo sapiens) (P11229 whole entry, looked up): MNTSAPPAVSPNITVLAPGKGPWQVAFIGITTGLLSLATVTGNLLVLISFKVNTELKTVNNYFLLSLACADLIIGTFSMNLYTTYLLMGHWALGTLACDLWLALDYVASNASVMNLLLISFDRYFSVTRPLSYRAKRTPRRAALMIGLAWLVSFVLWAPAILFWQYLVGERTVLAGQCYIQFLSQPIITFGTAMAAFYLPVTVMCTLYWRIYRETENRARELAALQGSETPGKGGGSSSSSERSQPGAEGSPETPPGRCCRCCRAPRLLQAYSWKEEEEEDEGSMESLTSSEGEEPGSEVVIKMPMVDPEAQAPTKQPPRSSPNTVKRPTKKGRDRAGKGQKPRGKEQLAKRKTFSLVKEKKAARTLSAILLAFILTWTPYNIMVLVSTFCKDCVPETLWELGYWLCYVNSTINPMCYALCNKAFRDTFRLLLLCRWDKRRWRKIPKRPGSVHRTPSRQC
Sequence of Gonadotropin-releasing hormone receptor (Homo sapiens) (P30968 whole entry, looked up): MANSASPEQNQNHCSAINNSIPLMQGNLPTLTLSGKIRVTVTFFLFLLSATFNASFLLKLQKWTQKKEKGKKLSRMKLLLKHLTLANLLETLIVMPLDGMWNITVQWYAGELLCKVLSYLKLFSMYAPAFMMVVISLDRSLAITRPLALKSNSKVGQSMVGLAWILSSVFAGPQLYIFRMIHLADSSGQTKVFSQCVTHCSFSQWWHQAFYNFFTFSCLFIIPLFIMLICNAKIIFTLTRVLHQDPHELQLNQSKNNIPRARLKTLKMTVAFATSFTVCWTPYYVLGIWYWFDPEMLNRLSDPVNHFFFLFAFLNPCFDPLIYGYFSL

On to `ClC(Cl)(Cl)c1ccccc1`, for which the Potency result in assay [1], in assay [2], in [3], in [4], in [5] and in [6] was “inactive” in each case. The Potency entry in assay [7], in [8], in assay [9], in assay [10], in assay [11] and in assay [12] was “inactive” in each case. In addition, the Potency result in assay [13], in assay [14], in [15], in assay [16], in assay [17] and in assay [18] was “inactive” each time. Moreover, in assay [19], the Potency result is “inactive”.

Take `C=CCOCC1CO1` (stereo not drawn): the Potency entry in assay [1], in assay [2], in [3], in assay [4], in assay [5] and in [6] was “inactive” each time. Further, the Potency result in [7], in [8], in [9], in assay [10], in assay [11] and in assay [12] was “inactive” each time. Moreover, the Potency entry in [13], in assay [14], in assay [20], in assay [16], in assay [17] and in assay [19] was “inactive” throughout.

Consider `CNCC(O)c1ccc(O)cc1` (stereo not drawn), for which the Potency entry in assay [1], in [2], in [3], in assay [4], in assay [5] and in [6] was “inactive” throughout. The Potency entry in [7], in [8], in assay [9], in assay [10], in [11] and in assay [12] was “inactive” throughout. For the same compound, the Potency result in assay [13], in assay [14], in [15], in assay [16], in assay [17] and in assay [18] was “inactive” throughout. Moreover, the Potency entry in assay [19] was “inactive”.

For the compound `CC(Oc1ccc(Cl)cc1Cl)C(=O)O` (stereo not drawn), the Potency entry in assay [1], in [2], in assay [3], in assay [4], in assay [5] and in assay [6] was “inactive” in each case. Also, the Potency result in assay [7], in [8], in assay [9], in assay [10], in assay [11] and in assay [12] was “inactive” each time. Besides, the Potency entry in [13], in [14], in [15], in assay [17], in [18] and in [19] was “inactive” throughout.

For `O=S(=O)(c1ccccc1)c1ccccc1`, the Potency result in assay [1], in [2], in [3], in assay [4], in [5] and in assay [6] was “inactive” throughout. Besides, the Potency entry in assay [7], in assay [8], in assay [9], in assay [10], in [11] and in assay [12] was “inactive” in each case. In addition, the Potency result in assay [13], in [14], in [15], in assay [16], in assay [17] and in assay [19] was “inactive” in each case.

On to `O=C(O)COc1ccc(Cl)cc1Cl`, for which the Potency result in assay [1], in [2], in assay [3], in assay [4], in assay [5] and in assay [6] was “inactive” each time. Further, the Potency result in [7], in assay [8], in assay [9], in [10], in assay [11] and in [12] was “inactive” in each case. The Potency entry in [13], in assay [14], in assay [15], in [16], in [18] and in assay [19] was “inactive” throughout.

On to `COc1ccc(O)c(C(C)(C)C)c1`, for which the Potency result in assay [1], in [3], in [4], in assay [5], in [6] and in assay [7] was “inactive” each time. Besides, the Potency result in [8], in assay [9], in assay [10], in assay [11], in [13] and in [14] was “inactive” each time. Besides, the Potency entry in assay [15], in assay [16], in [17], in assay [18] and in assay [19] was “inactive” throughout. Further, the Potency in assay [2] was 68.7 µM (active); in assay [12] it was 23.7 µM (active) and inactive.

`C[N+]1(C)CCCCC1`: the Potency entry in assay [1], in [2], in [3], in assay [4], in [5] and in [6] was “inactive” each time. Besides, the Potency result in assay [7], in assay [8], in [9], in assay [10], in assay [11] and in [12] was “inactive” throughout. Besides, the Potency result in assay [13], in [14], in [15], in assay [16], in assay [17] and in assay [18] was “inactive” in each case. In addition, the Potency result in [19] was “inactive”.
